Out of some 5,500 compounds screened, about 2,000 (36%) were called active. Not shown: some 18% with an inconclusive outcome. Rule as the data show it: active = normalized growth mostly below about 0.91 (no sharp cut-off); inconclusive = no clear call, values can overlap the other calls; inactive = mostly above about 0.92. Some of the results follow.
Assay: chemical genetic growth profiling, strain panel (AID 1159580);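 also: tested at 20 µM; growth read once vehicle control cultures reached saturation at 30 °C; 1 = growth at the plate median or of vehicle wells; lower values mean less growth of the strain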
Details: growth OD

Measured: normalized growth

CO[C@@]1(NC(=O)CSCC#N)C(=O)N2C(C(=O)O)=C(CSc3nnnn3C)CSC21 (some centres not stated)
inactive: S. cerevisiae deletion strains, locus YJR075W, strain HOC1, active compounds read low 1.01 | S. cerevisiae deletion strains, locus YKL009W, strain mrt4, active compounds read low 1.04 | S. cerevisiae deletion strains, locus YKL068W, active compounds read low 1.02 | S. cerevisiae deletion strains, locus YKL085W, strain MDH1 (second series), active compounds read low 1.03 | S. cerevisiae deletion strains, locus YKL085W, strain MDH1, active compounds read low 1.03 | S. cerevisiae deletion strains, locus YKL160W, strain elf1, active compounds read low 0.959 | S. cerevisiae deletion strains, locus YKL190W, strain CNB1, active compounds read low 0.995 | S. cerevisiae deletion strains, locus YKR001C, strain vps1, active compounds read low 1.04 | S. cerevisiae deletion strains, locus YKR026C, strain gcn3, active compounds read low 0.996 | S. cerevisiae deletion strains, locus YKR091W, strain srl3, active compounds read low 0.982 | S. cerevisiae deletion strains, locus YLL001W, strain dnm1, active compounds read low 0.96 | S. cerevisiae deletion strains, locus YLL026W, active compounds read low 0.986 | S. cerevisiae deletion strains, locus YLL041C, strain sdh2, active compounds read low 0.978 | S. cerevisiae deletion strains, locus YLR027C, strain aat2, active compounds read low 0.99 | S. cerevisiae deletion strains, locus YLR039C, strain RIC1, active compounds read low 1.07 | S. cerevisiae deletion strains, locus YLR058C, strain SHM2, active compounds read low 1.01 | S. cerevisiae deletion strains, locus YLR102C, strain apc9, active compounds read low 1.04 | S. cerevisiae deletion strains, locus YLR113W, strain HOG1, active compounds read low 0.96 | S. cerevisiae deletion strains, locus YLR221C, strain rsa3, active compounds read low 0.98 | S. cerevisiae deletion strains, locus YLR258W, strain gsy2, active compounds read low 0.98 | S. cerevisiae deletion strains, locus YLR262C, strain YPT6 (second series), active compounds read low 0.981 | S. cerevisiae deletion strains, locus YLR262C, strain YPT6, active compounds read low 1.09 | S. cerevisiae deletion strains, locus YLR268W, strain sec22, active compounds read low 1.02 | S. cerevisiae deletion strains, locus YLR320W, strain mms22, active compounds read low 0.953 | S. cerevisiae deletion strains, locus YLR330W, strain CHS5, active compounds read low 1.01 | S. cerevisiae deletion strains, locus YLR342W, strain FKS1 (second series), active compounds read low 1.01 | S. cerevisiae deletion strains, locus YLR342W, strain FKS1, active compounds read low 0.967 | S. cerevisiae deletion strains, locus YLR357W, strain rsc2, active compounds read low 0.915 | S. cerevisiae deletion strains, locus YLR370C, strain arc18, active compounds read low 0.984 | S. cerevisiae deletion strains, locus YLR371W, strain rom2, active compounds read low 1.04 | S. cerevisiae deletion strains, locus YLR384C, strain iki3, active compounds read low 1 | S. cerevisiae deletion strains, locus YLR418C, strain cdc73, active compounds read low 1.04 | S. cerevisiae deletion strains, locus YML016C, strain PPZ1, active compounds read low 1.01 | S. cerevisiae deletion strains, locus YML032C, strain rad52, active compounds read low 1.05 | S. cerevisiae deletion strains, locus YML120C, strain ndi1, active compounds read low 0.988 | S. cerevisiae deletion strains, locus YML124C, strain tub3, active compounds read low 1.02 | S. cerevisiae deletion strains, locus YMR058W, strain fet3, active compounds read low 1.01 | S. cerevisiae deletion strains, locus YMR078C, strain ctf18, active compounds read low 1.03 | S. cerevisiae deletion strains, locus YMR125W, strain sto1, active compounds read low 1.01 | S. cerevisiae deletion strains, locus YMR129W, active compounds read low 0.995 | S. cerevisiae deletion strains, locus YMR205C, strain PFK2, active compounds read low 0.965 | S. cerevisiae deletion strains, locus YMR223W, strain ubp8, active compounds read low 1.04 | S. cerevisiae deletion strains, locus YMR231W, strain pep5, active compounds read low 0.985 | S. cerevisiae deletion strains, locus YMR263W, strain SAP30, active compounds read low 1.01 | S. cerevisiae deletion strains, locus YMR307W, strain GAS1, active compounds read low 1.05 | S. cerevisiae deletion strains, locus YNL067W, strain RPL9B, active compounds read low 1.01 | S. cerevisiae deletion strains, locus YNL071W, strain lat1, active compounds read low 0.991 | S. cerevisiae deletion strains, locus YNL128W, strain TEP1, active compounds read low 1.02 | S. cerevisiae deletion strains, locus YNL153C, strain GIM3, active compounds read low 1.01 | S. cerevisiae deletion strains, locus YNL183C, strain NPR1, active compounds read low 0.926 | S. cerevisiae deletion strains, locus YNL209W, strain ssb2, active compounds read low 0.988 | S. cerevisiae deletion strains, locus YNL233W, strain BNI4, active compounds read low 1.02 | S. cerevisiae deletion strains, locus YNL248C, strain rpa49, active compounds read low 0.973 | S. cerevisiae deletion strains, locus YNL250W, strain rad50, active compounds read low 1.05 | S. cerevisiae deletion strains, locus YNL271C, strain bni1, active compounds read low 1.04 | S. cerevisiae deletion strains, locus YNL298W, strain CLA4, active compounds read low 1.04 | S. cerevisiae deletion strains, locus YNL307C, strain MCK1, active compounds read low 1.04 | S. cerevisiae deletion strains, locus YNL322C, strain KRE1 (second series), active compounds read low 0.959 | S. cerevisiae deletion strains, locus YNL322C, strain KRE1, active compounds read low 1.02 | S. cerevisiae deletion strains, locus YNR049C, strain mso1, active compounds read low 0.975 | S. cerevisiae deletion strains, locus YNR052C, strain pop2, active compounds read low 1.05 | S. cerevisiae deletion strains, locus YOL006C, strain TOP1, active compounds read low 1.03 | S. cerevisiae deletion strains, locus YOL012C, strain htz1 1.23 | S. cerevisiae deletion strains, locus YOL147C, strain pex11, active compounds read low 1.03 | S. cerevisiae deletion strains, locus YOR001W, strain rrp6, active compounds read low 1.01 | S. cerevisiae deletion strains, locus YOR061W, strain CKA2, active compounds read low 1.01 | S. cerevisiae deletion strains, locus YOR069W, strain VPS5, active compounds read low 1.01 | S. cerevisiae deletion strains, locus YOR070C, strain gyp1, active compounds read low 0.989 | S. cerevisiae deletion strains, locus YOR080W, strain dia2, active compounds read low 0.997 | S. cerevisiae deletion strains, locus YOR083W, strain WHI5, active compounds read low 0.913 | S. cerevisiae deletion strains, locus YOR106W, strain vam3, active compounds read low 0.968 | S. cerevisiae deletion strains, locus YOR136W, strain idh2, active compounds read low 1.04 | S. cerevisiae deletion strains, locus YOR144C, strain elg1, active compounds read low 1.02 | S. cerevisiae deletion strains, locus YOR184W, strain ser1, active compounds read low 1.05 | S. cerevisiae deletion strains, locus YOR231W, strain MKK1, active compounds read low 0.976 | S. cerevisiae deletion strains, locus YOR265W, strain rbl2, active compounds read low 0.974 | S. cerevisiae deletion strains, locus YOR270C, strain vph1, active compounds read low 0.993 | S. cerevisiae deletion strains, locus YOR290C, strain snf2, active compounds read low 0.966 | S. cerevisiae deletion strains, locus YOR316C, strain cot1, active compounds read low 1.03 | S. cerevisiae deletion strains, locus YPL051W, strain arl3, active compounds read low 0.98 | S. cerevisiae deletion strains, locus YPL055C, strain LGE1, active compounds read low 1.05 | S. cerevisiae deletion strains, locus YPL078C, strain atp4, active compounds read low 0.98 | S. cerevisiae deletion strains, locus YPL106C, strain sse1, active compounds read low 0.948 | S. cerevisiae deletion strains, locus YPL240C, strain hsp82, active compounds read low 0.997 | S. cerevisiae deletion strains, locus YPL241C, strain CIN2, active compounds read low 1.01 | S. cerevisiae deletion strains, locus YPL256C, strain CLN2, active compounds read low 1 | S. cerevisiae deletion strains, locus YPR119W, strain clb2, active compounds read low 1.04 | S. cerevisiae deletion strains, locus YPR141C, strain kar3, active compounds read low 1.05 | S. cerevisiae deletion strains, locus YPR163C, strain tif3, active compounds read low 1.03 | S. cerevisiae deletion strains, locus YPR167C, strain met16, active compounds read low 1.04 | S. cerevisiae deletion strains, strain wtn01, active compounds read low 1.02 | S. cerevisiae strains, strain wild type, active compounds read low 1.01

Reference: PubChem BioAssay AID1159580 (chemical genetic matrix, 2015)
